# From PubChem BioAssay (NCATS)
# Inconclusive results are not listed. A number with no mark means an inactive call. Calls of active or inactive are those of the source. Calls come from the whole dose curve; as a rule, active = well fitted inhibition curve with a large enough effect; inconclusive = small, poorly fitted or top-dose-only effect; inactive = flat fitted curve, though single readings scatter.
# Tested on: CRL-7250
# Assay: Cytotoxic Profiling of Annotated Libraries Using Quantitative High-Throughput Screening (AID 1296008); note: nearly all actives have a fitted effect of over 60% in size
# Details: Five cell lines viability, CellTiter-Glo ATP luminescence, 48-72 h; max response: active compounds read low
# Procedure, shortened: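 Compounds were pin-transferred onto cells and incubated 48 or 72 hr at 37 degree Celsius, 95% humidity. CellTiter-Glo was added, plates sat 10 min at room temperature, then ATP-coupled luminescence was imaged as the viability read-out.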
# % is set by controls: 0 for no effect and ±100 for the full control effect.
SMILES,outcome,max response
C=C(COC(=O)CC(C)C)C1Cc2cc(C(C)=O)ccc2O1 (centres undefined),inactive,–
COc1cc(OC)cc(-c2ccc3c(-c4ccc(F)cc4)[nH]nc3n2)c1,inactive,–
C[C@H](O)C(O)(C(=O)OCc1ccccc1NC(=O)CCC(N)C(=O)O)[C@H](C)O (some centres undefined),–,-7.85%
CC(CC12CCCN1C(=O)C1CCCN1C2=O)OC(N)=O (centres undefined),inactive,–
CC12CC(c3ccoc3)OC(=O)C1CCC1(C)C2CCC(O)C1(C)O (centres undefined),inactive,–
CC1(C)CC[C@]2(C(=O)O)CC[C@]3(C)C(=CCC4[C@@]5(C)C[C@@H](O)[C@H](O)[C@@](C)(CO)C5[C@H](O)C[C@]43C)[C@@H]2C1 (some centres undefined),inactive,–
COc1cc(C)c(C(=O)OC2C(C)OC(OC3CCC(C)C4C3C=C(C)C3/C(C)=C\CC/C(C)=C/C5(C)C=C(C(=O)O)C(C)CC56OC(=O)/C(=C(\O)C34C)C6=O)C(O)C2O)c(OC)c1 (centres undefined),inactive,–
C[C@@H](c1ccccc1)N(C(N)=NC#N)c1cccc2ncccc12,inactive,–
O=C(O)c1cccc(C(=O)CCC2OC(n3cnc4c(=O)[nH]cnc43)C(O)C2O)c1 (centres undefined),inactive,–
Cc1cn(-c2cc(NC(=O)c3ccc(C)c(Nc4nccc(-c5cnccn5)n4)c3)cc(C(F)(F)F)c2)cn1,–,-3.34%
C=C(C(=O)O)C1CC(OC(=O)CC(C)CC)C2(C)CCCC(=C)C2C1 (centres undefined),–,4.7%
O=C(O)CCc1c(C(=O)O)[nH]c2cc(Cl)cc(Cl)c12,–,-1.79%
CC(C)C1(O)C=C2C(=O)CC3C(C)(C(=O)O)CCCC3(C)C2CC1 (centres undefined),–,3.97%
COc1cc2c(cc1O)CC(O)(CO)C(CO)C2c1ccc(OC2OC(CO)C(O)C(O)C2O)c(OC)c1 (centres undefined),inactive,–
C=C1C(OC(C)=O)[C@@]23CCC4[C@](C)(C(=O)O)CCC[C@@]4(C)[C@]2(O)CC[C@H]1C3 (some centres undefined),–,1.93%
C=C(C)C1Cc2c(ccc3c2OCC(c2ccc(O)cc2O)C3)O1 (centres undefined),–,-23.3%
COC(=O)C1=COC(OC2OC(CO)C(O)C(O)C2O)C2C(COC(=O)/C=C/c3ccc(O)cc3)C(O)C(O)C12 (centres undefined),inactive,–
C=C1CC/C=C(/CO)C(=O)C[C@@H]2[C@@H]1C[C@@]2(C)COC(C)=O,inactive,–
COC(O)(CC(C)C)C1Oc2cc(C)[nH]c(=O)c2O1 (centres undefined),inactive,–
CN1CCN(C2=Nc3ccccc3Nc3ccc(O)cc32)CC1,–,2.24%

SMILES,outcome,max response
O=C(O)CC/C=C\C[C@H]1CO[C@@H](c2ccccc2Cl)O[C@H]1c1ccccc1O,–,3.51%
C=C1C(=O)O[C@@H]2/C=C(\C)CC/C=C(\C(=O)O[C@@H]3O[C@H](CO)[C@@H](O)[C@H](O)[C@H]3O)CC[C@@H]12,–,4.73%
C/C(=C\CC[C@H](CO)[C@@H]1CC[C@]2(C)C3=C(CC[C@@]12C)[C@@]1(C)CCC(=O)C(C)(C)C1CC3)C(=O)O (some centres undefined),–,-4.82%
C=C1CC[C@H]2[C@@](C)(CCC(OC3OC(CO)C(O)C(O)C3O)[C@@]2(C)CO)C1C(=O)CC1=CCOC1=O (some centres undefined),inactive,–
Cc1cc(Cn2cnc3c2CC(C(=O)O)N(C(=O)C(c2ccccc2)c2ccccc2)C3)ccc1N(C)C (centres undefined),inactive,–
CC1(C)CCC2(C(=O)O)CCC3(C)C(=CCC4C5(C)CCC(O)C(C)(CO)C5C(O)CC43C)C2C1 (centres undefined),–,-7.98%
C=CC(C)(C)C12Nc3c(ccc4c3OC(C)(C)C=C4)C1(O)CC1C(=O)N3CCCC3C(=O)N12 (centres undefined),–,0.0002%
C=CC1(C)CC2CCC3C(C)(C(=O)O)CCCC3(C)C2=CC1=O (centres undefined),inactive,–
CC(C)c1ccc2c(c1)C(=O)CC1C(C)(C(=O)O)CCCC21C (centres undefined),–,-5.24%
NC[C@H]1CCC[C@@H](CNC(=O)[C@@H](Cc2c[nH]c3ccccc23)NC(=O)N2CCC3(C=Cc4ccccc43)CC2)C1,–,0.396%
C[C@H]1CC[C@H]2[C@@H](C=C[C@@](C)(O)[C@]2(C)C(=O)CCO)C1,inactive,–
CC(=O)OC[C@]12[C@H](OC(C)=O)[C@H](OC(=O)c3ccccc3)[C@@H]3[C@@H](OC(C)=O)[C@]1(OC3(C)C)[C@H](C)C[C@H](OC(=O)c1ccccc1)[C@@H]2OC(=O)c1ccccc1,inactive,–
CCOC(=O)CSc1nc2c(sc3ccccc32)c(=O)n1CCCN1CCCC1,inactive,–
CC(C)=CCC[C@](C)(O[C@@H]1O[C@H](CO[C@@H]2O[C@@H](CO)[C@H](O)[C@H]2O[C@@H]2OC[C@@H](O)[C@H](O)[C@H]2O)[C@@H](O)[C@H](O)[C@H]1O)[C@H]1CC[C@]2(C)[C@@H]1[C@H](O)CC1[C@@]3(C)CC[C@H](O[C@@H]4O[C@H](CO)[C@@H](O)[C@H](O)[C@H]4O[C@@H]4O[C@H](CO)[C@@H](O)[C@H](O)[C@H]4O)C(C)(C)C3CC[C@]12C (some centres undefined),–,4.19%
Cc1cc(-n2c(=O)[nH]c(=O)n(C)c2=O)ccc1Oc1ccc(SC(F)(F)F)cc1,–,-0.879%
CC(C)(O)C(O)C(=O)OCc1ccc(O[C@@H]2O[C@H](CO)[C@@H](O)[C@H](O)[C@H]2O)cc1 (some centres undefined),–,-9.18%
C[C@]12CC[C@@H]3c4ccc(O)cc4CC[C@H]3[C@@H]1C[C@@H](O[C@@H]1O[C@H](C(=O)O)[C@@H](O)[C@H](O)[C@H]1O)[C@@H]2O,–,2.29%
O=C(/C=C/c1ccc(O)c(O)c1)OC[C@H]1O[C@@H](OC2CCCCC2O)[C@H](O)[C@@H](O)[C@@H]1O (some centres undefined),inactive,–
Cc1ccc([C@@H]2CC=C(C(=O)O)[C@H](c3ccc(C(C)(C)C)cc3)N2S(=O)(=O)c2ccc(C)cc2)cc1,inactive,–
